Measured values reported in ChEMBL document CHEMBL1961873, “Compounds: GSK PKIS; Assays: Nanosyn kinase panel” (2012).

Tests used:
[1] = target: High affinity nerve growth factor receptor (Homo sapiens) (UniProt P04629); conditions: at 1 µM;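 also: each value is the mean percent inhibition of TRKA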
[2] = target: BDNF/NT-3 growth factors receptor (Homo sapiens) (UniProt Q16620); conditions: at 0.1 µM
[3] = target: BDNF/NT-3 growth factors receptor (Homo sapiens) (UniProt Q16620); conditions: at 1 µM
[4] = target: NT-3 growth factor receptor (Homo sapiens) (UniProt Q16288); conditions: at 0.1 µM
Sequence of NT-3 growth factor receptor (Homo sapiens) (Q16288 32-839 limits assumed): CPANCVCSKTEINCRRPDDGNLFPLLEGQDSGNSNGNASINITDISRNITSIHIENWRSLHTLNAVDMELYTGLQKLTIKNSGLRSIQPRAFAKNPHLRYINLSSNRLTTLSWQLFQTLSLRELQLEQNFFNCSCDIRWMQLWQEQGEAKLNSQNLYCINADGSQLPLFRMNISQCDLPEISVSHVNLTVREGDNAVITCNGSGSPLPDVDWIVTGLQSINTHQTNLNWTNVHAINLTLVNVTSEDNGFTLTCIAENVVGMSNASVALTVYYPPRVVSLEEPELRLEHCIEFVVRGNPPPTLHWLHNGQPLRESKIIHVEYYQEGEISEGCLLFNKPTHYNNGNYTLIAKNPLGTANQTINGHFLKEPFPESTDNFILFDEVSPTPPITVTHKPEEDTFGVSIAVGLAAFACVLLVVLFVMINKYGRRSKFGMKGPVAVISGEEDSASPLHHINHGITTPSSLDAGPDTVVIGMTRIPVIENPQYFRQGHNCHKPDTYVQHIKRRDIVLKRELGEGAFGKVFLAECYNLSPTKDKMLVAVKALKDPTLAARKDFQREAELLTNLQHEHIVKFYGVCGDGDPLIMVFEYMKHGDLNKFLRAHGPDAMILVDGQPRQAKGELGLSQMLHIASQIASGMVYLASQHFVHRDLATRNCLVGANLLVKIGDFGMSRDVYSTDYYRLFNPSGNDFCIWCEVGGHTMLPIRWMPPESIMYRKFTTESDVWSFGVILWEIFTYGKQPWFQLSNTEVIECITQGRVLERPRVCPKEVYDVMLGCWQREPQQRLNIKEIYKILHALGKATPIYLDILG

[5] = target: NT-3 growth factor receptor (Homo sapiens) (UniProt Q16288); conditions: at 1 µM
[6] = target: T1, Tyrosine-protein kinase TXK (Homo sapiens) (UniProt P42681); conditions: at 0.1 µM
T1 sequence (whole entry): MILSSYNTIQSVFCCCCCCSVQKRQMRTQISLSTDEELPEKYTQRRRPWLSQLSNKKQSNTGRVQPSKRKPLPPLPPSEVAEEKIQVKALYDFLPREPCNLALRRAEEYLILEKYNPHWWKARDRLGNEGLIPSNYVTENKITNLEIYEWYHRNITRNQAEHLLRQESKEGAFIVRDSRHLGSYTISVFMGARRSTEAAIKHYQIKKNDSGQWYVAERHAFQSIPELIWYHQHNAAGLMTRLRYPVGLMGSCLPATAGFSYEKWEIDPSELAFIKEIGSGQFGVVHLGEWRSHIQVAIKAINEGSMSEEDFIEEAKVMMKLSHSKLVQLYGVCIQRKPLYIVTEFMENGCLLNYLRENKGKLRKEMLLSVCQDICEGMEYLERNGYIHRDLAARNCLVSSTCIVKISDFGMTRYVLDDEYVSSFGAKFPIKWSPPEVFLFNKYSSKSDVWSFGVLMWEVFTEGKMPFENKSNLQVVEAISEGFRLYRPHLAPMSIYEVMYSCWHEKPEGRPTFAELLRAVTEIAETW

[7] = target: T1, Tyrosine-protein kinase TXK (Homo sapiens); conditions: at 1 µM
[8] = target: Non-receptor tyrosine-protein kinase TYK2 (Homo sapiens) (UniProt P29597); conditions: at 0.1 µM;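 also: each value is a mean of the inhibition readings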
[9] = target: T2, Dual specificity protein kinase TTK (Homo sapiens) (UniProt P33981); conditions: at 1 µM;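 also: reported figures are mean TTK inhibition at 1 µM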
T2 sequence (whole entry): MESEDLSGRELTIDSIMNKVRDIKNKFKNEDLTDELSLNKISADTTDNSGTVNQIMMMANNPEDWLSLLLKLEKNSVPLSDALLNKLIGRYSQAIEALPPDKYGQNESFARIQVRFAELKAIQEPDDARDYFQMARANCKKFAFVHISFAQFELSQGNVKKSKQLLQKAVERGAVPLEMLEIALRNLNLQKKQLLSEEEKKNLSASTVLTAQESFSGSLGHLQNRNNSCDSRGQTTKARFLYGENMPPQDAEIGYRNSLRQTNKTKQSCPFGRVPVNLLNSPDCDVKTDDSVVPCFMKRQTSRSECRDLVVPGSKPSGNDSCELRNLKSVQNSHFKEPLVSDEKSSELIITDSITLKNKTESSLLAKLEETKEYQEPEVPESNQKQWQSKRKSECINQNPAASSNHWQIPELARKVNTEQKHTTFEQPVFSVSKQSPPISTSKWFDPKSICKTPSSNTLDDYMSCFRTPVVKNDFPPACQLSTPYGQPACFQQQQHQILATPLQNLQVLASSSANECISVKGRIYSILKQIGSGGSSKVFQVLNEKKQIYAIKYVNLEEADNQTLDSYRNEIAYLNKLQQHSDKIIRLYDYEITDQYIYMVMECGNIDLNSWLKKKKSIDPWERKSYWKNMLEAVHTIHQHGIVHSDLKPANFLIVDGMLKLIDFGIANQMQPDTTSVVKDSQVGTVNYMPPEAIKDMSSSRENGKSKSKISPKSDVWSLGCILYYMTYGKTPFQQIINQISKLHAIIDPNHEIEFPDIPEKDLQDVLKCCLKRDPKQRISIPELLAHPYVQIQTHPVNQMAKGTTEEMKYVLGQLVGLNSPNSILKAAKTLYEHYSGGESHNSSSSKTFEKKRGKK

[10] = target: T3, Aurora kinase A (Homo sapiens) (UniProt O14965); conditions: at 0.1 µM
T3 sequence (whole entry): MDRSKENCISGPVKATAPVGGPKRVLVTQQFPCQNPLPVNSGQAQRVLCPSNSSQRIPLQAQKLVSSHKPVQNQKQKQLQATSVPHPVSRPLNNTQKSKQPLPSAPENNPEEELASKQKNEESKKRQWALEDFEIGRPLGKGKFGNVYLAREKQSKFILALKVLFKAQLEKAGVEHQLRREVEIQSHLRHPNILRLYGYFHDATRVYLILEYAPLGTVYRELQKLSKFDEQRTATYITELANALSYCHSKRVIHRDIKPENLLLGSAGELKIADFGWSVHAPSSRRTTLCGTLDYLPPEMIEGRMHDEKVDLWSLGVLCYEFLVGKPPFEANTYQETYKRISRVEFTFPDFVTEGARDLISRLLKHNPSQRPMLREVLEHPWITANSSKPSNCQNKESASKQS

[11] = target: T3, Aurora kinase A (Homo sapiens); conditions: at 1 µM
[12] = target: Aurora kinase B (Homo sapiens) (UniProt Q96GD4); conditions: at 0.1 µM
Sequence of Aurora kinase B (Homo sapiens) (Q96GD4 whole entry): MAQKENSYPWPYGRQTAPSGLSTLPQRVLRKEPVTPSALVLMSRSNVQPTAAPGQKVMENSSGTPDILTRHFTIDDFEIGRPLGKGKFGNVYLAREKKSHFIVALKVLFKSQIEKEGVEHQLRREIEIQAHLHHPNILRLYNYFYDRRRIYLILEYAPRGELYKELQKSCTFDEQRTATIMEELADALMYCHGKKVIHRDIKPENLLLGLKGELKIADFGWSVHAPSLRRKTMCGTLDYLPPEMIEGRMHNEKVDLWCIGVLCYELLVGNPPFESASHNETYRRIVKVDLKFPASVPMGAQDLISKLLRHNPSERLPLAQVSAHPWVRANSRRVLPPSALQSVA

[13] = target: Aurora kinase B (Homo sapiens) (UniProt Q96GD4); conditions: at 1 µM
[14] = target: T4, Aurora kinase C (Homo sapiens) (UniProt Q9UQB9); conditions: at 0.1 µM
T4 sequence (whole entry): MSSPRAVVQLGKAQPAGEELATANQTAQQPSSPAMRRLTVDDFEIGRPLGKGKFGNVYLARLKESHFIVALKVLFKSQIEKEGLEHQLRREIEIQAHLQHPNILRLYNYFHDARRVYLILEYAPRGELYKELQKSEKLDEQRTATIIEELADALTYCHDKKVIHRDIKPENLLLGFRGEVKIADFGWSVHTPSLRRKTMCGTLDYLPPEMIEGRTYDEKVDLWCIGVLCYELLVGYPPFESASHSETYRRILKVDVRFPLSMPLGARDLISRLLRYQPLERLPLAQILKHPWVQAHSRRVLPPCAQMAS

[15] = target: T4, Aurora kinase C (Homo sapiens); conditions: at 1 µM
[16] = target: Serine/threonine-protein kinase 10 (Homo sapiens) (UniProt O94804); conditions: at 0.1 µM
Sequence of Serine/threonine-protein kinase 10 (Homo sapiens) (O94804 whole entry, looked up): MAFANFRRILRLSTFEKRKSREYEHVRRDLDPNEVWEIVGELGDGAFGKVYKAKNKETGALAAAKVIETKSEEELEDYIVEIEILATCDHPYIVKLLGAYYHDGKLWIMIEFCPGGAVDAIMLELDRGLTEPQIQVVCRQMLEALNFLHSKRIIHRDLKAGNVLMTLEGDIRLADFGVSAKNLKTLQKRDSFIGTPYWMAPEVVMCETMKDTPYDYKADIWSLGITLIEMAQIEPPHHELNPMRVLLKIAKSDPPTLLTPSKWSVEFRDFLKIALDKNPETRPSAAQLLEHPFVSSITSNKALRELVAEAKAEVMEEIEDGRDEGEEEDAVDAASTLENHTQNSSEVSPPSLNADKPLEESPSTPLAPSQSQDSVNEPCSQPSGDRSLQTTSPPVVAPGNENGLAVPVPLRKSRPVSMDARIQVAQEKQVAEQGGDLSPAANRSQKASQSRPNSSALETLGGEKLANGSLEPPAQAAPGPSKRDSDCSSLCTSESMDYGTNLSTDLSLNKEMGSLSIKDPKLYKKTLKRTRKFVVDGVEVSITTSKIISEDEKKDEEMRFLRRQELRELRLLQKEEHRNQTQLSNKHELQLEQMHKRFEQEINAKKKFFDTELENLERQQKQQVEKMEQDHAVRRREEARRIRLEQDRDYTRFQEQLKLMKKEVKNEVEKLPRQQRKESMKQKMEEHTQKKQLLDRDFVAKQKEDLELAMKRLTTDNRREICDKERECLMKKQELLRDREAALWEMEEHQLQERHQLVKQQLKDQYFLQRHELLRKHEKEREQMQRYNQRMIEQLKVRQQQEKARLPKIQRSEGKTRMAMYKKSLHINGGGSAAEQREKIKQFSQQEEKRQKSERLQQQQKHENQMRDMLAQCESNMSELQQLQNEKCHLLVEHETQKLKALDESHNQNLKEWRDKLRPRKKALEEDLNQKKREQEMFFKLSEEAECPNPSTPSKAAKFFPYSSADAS

[17] = target: Serine/threonine-protein kinase 10 (Homo sapiens) (UniProt O94804); conditions: at 1 µM
[18] = target: T5, Mitogen-activated protein kinase kinase kinase kinase 2 (Homo sapiens) (UniProt Q12851); conditions: at 0.1 µM
T5 sequence (whole entry): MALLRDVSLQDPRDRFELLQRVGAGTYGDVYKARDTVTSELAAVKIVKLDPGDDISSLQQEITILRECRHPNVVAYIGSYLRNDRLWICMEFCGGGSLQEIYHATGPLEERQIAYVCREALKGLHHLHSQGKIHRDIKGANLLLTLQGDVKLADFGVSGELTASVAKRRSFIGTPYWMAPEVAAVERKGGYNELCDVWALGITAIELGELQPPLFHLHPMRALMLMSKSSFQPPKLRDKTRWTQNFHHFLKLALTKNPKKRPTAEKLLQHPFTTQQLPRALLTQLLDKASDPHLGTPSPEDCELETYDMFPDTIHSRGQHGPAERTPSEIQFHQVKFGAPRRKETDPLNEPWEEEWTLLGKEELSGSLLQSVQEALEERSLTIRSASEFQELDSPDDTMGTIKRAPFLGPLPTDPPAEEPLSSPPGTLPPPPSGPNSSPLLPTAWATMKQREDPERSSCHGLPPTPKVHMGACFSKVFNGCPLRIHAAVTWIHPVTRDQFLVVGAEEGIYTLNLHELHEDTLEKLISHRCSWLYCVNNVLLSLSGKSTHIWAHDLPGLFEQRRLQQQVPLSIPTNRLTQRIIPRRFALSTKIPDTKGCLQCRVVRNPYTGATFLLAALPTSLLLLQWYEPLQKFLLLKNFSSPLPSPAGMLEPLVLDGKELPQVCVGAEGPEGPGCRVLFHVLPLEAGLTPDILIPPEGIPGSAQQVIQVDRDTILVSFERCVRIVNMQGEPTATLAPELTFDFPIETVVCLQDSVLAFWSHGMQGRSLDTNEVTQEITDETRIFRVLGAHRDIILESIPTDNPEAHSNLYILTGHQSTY

[19] = target: T5, Mitogen-activated protein kinase kinase kinase kinase 2 (Homo sapiens); conditions: at 1 µM
[20] = target: Mitogen-activated protein kinase kinase kinase kinase 4 (Homo sapiens) (UniProt O95819); conditions: at 0.1 µM
Sequence of Mitogen-activated protein kinase kinase kinase kinase 4 (Homo sapiens) (O95819 2-1239 limits assumed): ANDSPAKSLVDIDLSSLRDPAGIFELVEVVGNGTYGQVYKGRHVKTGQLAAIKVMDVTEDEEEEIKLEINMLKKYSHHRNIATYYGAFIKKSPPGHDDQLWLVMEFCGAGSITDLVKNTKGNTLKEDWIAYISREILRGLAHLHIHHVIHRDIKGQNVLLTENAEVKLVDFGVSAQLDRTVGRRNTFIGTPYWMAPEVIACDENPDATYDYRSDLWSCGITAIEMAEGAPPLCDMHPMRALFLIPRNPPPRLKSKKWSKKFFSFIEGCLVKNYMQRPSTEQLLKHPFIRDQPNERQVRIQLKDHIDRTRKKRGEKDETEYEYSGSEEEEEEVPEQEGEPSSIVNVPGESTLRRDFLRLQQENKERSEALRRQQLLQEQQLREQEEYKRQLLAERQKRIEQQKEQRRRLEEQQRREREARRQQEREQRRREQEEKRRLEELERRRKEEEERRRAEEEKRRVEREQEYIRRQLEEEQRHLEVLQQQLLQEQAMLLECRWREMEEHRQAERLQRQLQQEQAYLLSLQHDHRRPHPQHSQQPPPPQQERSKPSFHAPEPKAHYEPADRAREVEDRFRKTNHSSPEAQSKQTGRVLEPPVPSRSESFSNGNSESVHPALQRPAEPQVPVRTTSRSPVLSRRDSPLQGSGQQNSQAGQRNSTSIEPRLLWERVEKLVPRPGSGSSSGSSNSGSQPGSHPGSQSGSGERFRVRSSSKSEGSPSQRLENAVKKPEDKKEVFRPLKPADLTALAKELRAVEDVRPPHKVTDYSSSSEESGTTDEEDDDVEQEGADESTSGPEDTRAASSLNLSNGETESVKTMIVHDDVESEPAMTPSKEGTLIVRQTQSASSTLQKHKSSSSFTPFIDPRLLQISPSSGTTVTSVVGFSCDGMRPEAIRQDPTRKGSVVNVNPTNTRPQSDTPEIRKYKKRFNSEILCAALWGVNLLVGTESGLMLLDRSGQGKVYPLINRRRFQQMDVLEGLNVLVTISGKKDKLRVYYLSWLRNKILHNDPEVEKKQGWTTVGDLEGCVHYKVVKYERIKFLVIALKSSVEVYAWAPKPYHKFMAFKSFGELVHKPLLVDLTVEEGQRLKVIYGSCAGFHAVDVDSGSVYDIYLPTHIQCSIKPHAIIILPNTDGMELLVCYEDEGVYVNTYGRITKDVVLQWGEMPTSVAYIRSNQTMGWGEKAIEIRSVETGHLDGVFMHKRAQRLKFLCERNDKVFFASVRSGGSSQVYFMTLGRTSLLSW

Sequence of BDNF/NT-3 growth factors receptor (Homo sapiens) (Q16620 32-822 limits assumed): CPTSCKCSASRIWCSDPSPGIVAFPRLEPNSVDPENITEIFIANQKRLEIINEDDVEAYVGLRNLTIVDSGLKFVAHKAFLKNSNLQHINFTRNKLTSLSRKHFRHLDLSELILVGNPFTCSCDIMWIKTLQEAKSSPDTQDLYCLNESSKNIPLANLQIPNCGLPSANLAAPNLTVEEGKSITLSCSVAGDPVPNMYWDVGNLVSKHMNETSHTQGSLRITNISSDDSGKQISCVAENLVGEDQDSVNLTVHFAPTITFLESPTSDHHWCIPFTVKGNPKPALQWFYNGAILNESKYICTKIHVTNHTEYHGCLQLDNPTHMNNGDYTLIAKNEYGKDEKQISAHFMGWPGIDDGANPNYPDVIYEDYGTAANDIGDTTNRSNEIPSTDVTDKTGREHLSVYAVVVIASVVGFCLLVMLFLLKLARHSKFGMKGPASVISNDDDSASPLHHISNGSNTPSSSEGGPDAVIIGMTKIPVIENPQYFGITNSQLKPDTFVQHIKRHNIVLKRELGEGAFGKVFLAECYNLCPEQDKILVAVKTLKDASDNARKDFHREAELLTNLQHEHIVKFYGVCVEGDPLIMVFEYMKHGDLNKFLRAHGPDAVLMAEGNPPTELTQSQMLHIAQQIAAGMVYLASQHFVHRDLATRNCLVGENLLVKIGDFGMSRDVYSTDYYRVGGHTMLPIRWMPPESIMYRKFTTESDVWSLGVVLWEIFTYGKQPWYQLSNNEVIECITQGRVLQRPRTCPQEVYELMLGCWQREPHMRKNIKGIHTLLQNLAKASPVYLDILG
Sequence of High affinity nerve growth factor receptor (Homo sapiens) (P04629 33-796 limits assumed): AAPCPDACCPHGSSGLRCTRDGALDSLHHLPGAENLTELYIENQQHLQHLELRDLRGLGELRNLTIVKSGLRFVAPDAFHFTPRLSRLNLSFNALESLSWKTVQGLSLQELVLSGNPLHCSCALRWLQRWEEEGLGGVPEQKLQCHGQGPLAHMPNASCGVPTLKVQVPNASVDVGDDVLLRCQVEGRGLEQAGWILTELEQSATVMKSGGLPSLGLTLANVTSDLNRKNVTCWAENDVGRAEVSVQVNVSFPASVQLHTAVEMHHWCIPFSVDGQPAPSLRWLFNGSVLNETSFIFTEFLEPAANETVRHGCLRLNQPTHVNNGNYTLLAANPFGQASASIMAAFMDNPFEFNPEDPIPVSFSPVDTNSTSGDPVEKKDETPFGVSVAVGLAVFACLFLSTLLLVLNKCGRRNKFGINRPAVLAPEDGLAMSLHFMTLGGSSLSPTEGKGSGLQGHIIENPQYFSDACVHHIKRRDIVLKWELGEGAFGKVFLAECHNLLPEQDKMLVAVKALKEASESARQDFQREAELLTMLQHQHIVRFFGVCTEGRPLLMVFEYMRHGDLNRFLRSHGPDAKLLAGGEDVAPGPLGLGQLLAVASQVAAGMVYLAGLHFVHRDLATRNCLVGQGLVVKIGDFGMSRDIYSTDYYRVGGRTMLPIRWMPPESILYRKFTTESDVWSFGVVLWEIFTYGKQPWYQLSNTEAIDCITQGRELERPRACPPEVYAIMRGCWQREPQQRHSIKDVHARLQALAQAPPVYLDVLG

SMILES | inhibition [1] | inhibition [2] | inhibition [3] | inhibition [4] | inhibition [5] | inhibition [6] | inhibition [7] | inhibition [8] | inhibition [9] | inhibition [10] | inhibition [11] | inhibition [12] | inhibition [13] | inhibition [14] | inhibition [15] | inhibition [16] | inhibition [17] | inhibition [18] | inhibition [19] | inhibition [20]
CS(=O)(=O)Nc1cccc(-c2ccc3c(NC(=O)C4CC4)n[nH]c3c2)c1 | 2.02% | 0.05% | 0.23% | -0.22% | 5.08% | -1.12% | 2.67% | 0.85% | 5.01% | 2.68% | 12.4% | 1.84% | 3.58% | 1.43% | 15.6% | 3.13% | 10.2% | 1.94% | 2.98% | 2.8%
NS(=O)(=O)c1ccc(NC=C2C(=O)Nc3ccc4ncsc4c32)cc1 | 68.8% | 31.8% | 80.2% | 35.6% | 84.6% | 4.55% | 17.2% | 11% | 75.5% | 34.6% | 90.4% | 29.9% | 69.6% | 28.4% | 92.2% | 6.33% | 26.9% | 27.2% | 66.5% | 69.4%
Nc1ccc(C#Cc2cncnc2Nc2ccc(OCc3cccc(F)c3)c(Cl)c2)cc1 | 0.62% | 1.89% | 1.57% | 2.2% | 1.81% | -1.58% | 2.93% | 0.67% | 6.25% | 2.18% | 0.03% | 3.38% | 1.27% | 0.25% | 2.24% | 5.13% | 6.55% | 0.2% | 1.98% | 2.07%
COc1ccc(-c2nn3ncccc3c2-c2ccnc(Nc3cccc(C(F)(F)F)c3)n2)cc1 | 3.94% | 1.95% | 3.32% | 2.64% | 1.56% | 0.17% | 3.03% | 0.38% | 6.51% | 2.9% | 5.62% | 1.05% | 5.57% | 1.98% | 5.91% | 6.76% | 12.3% | 2.11% | 1.6% | 3.02%
CS(=O)(=O)CCNCc1nc(-c2ccc3ncnc(Nc4ccc(OCc5cccc(C(F)(F)F)c5)cc4)c3c2)cs1 | 5.08% | 2.33% | 12.1% | 1.39% | 7.81% | 6.88% | 5.83% | -3.62% | 2.16% | 3.8% | 2.26% | 4.85% | 6.3% | 5.42% | 5.59% | 6.68% | 10% | -0.19% | 3.96% | 1.73%
COc1cc2ncnc(Nc3ccc(C)c(O)c3)c2cc1OC | 2.17% | 3.65% | 6.25% | 1.67% | 7.05% | 8.65% | 29.5% | -5.98% | 7.27% | 2.56% | 7.23% | 4.5% | 8.54% | 1.17% | 4.32% | 21.1% | 70.1% | 2.26% | 5.63% | 7.16%
COc1cc2ncn(-c3cc(OCc4ccccc4S(C)(=O)=O)c(C#N)s3)c2cc1OC | 18.8% | 15% | 57.2% | 12.9% | 56.1% | 10.8% | 42.5% | -7.35% | 11.1% | 12.4% | 77.2% | 28.2% | 73.6% | 17.7% | 93.8% | 35.5% | 71.7% | 8.65% | 41.3% | 57.5%
